LMNA splice mod = qHTS Assay for Modulators of Lamin A Splicing. Potency, µM (top dose mostly 46.1 µM), most hits filed as inhibitors. 0.01% of 200,000 active. HeLa LMNA splicing GFP/RFP minigene ratio, 48 h. AID 1487, 2009; active means well fitted inhibition curve with a large enough effect in the signal ratio, with a control signal flat, not every such curve was filed as active; inconclusive means small, poorly fitted or top-dose-only effect, or effect the other way, or a change in a side signal; the % refers to the signal ratio
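S3 HeLa cells stably expressing lamin A-EGFP splicing minigene plus DsRed2, 600 cells/well, 48 h compound exposure at 37C. Laser-scanning cytometry; analysed as GFP (500-530 nm)/RFP (575-640 nm) total intensity ratio; 0.5% DMSO vehicle.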
Sfp PPTase inh = qHTS Assay for Inhibitors of Bacillus subtilis Sfp phosphopantetheinyl transferase (PPTase); Biochemical Sfp PPTase activity, qHTS; Potency, µM, hits mostly inhibitors; 3.5% of 310,000 active; AID 1490, 2009;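 further: the enzyme is Sfp with the accession as filed and its product quenches rhodamine fluorescence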
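Compounds were incubated with enzyme (final 15 nM) for 15 min at room temperature before substrate addition started the reaction. Fluorescence at 525 nm excitation, 598 nm emission was recorded immediately and after 30 minutes.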
ALDH1A1 inh = qHTS Assay for Inhibitors of Aldehyde Dehydrogenase 1 (ALDH1A1); Potency, µM (series often up to 75.3 µM), usual class: inhibitors; Purified ALDH1A1, NADH fluorescence, propionaldehyde substrate; AID 1030, 2008; 7.3% of 220,000 active; Aldehyde dehydrogenase 1A1 (Homo sapiens), P00352; active means well fitted inhibition curve with a large enough effect, not every such curve was filed as active; inconclusive means small, poorly fitted or top-dose-only effect, or another doubt; inactive means no such curve, though single readings can be large or run the other way
KDM4E inh = qHTS Assay for Inhibitors of Human Jumonji Domain Containing 2E (JMJD2E). AID 2147, 2009. JMJD2E catalytic domain, FDH-coupled NADH fluorescence (FDH is formaldehyde dehydrogenase). Potency, µM (titrated, usually from 57.1 µM), usual class: inhibitors. 1.6% of 230,000 active. Lysine-specific demethylase 4E (Homo sapiens), B2RXH2; active means well fitted inhibition curve with a large enough effect, not every such curve was filed as active; inconclusive means small, poorly fitted or top-dose-only effect, or another doubt; inactive means no such curve, though single readings can be large or run the other way; further: nearly all actives have a fitted effect of over 50% in size
Target sequence (B2RXH2 1-337 limits assumed): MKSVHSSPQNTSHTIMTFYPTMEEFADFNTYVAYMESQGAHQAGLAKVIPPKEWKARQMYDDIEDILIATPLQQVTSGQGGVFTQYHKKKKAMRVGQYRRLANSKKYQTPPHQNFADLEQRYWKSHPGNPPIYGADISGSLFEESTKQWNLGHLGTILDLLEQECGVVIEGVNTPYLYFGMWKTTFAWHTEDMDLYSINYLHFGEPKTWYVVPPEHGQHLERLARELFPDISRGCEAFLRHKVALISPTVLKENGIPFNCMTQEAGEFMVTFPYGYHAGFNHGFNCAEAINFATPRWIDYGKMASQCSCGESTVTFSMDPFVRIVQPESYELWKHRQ
miR-21 act = qHTS Assay for Modulators of miRNAs and/orActivators of miR-21; HeLa miR-21 FLuc reporter, luciferase, 48 h; Potency, µM (series often up to 38.3 µM), hits mostly activators; 340,000 tested, under 10 active;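 further: miR-21 action dims this reporter so a rising signal means less miR-21 action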
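HeLa cells endogenously expressing miR-21, stably carrying CMV-driven firefly luciferase with a downstream miR-21 binding site, 2000 cells/well. Titrations up to approximately 40 uM, 48 hours; luciferase luminescence read.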
G9a block = qHTS Assay for Inhibitors of Histone Lysine Methyltransferase G9a. Histone-lysine N-methyltransferase EHMT2 (Homo sapiens), Q96KQ7. G9a H3K9 monomethylation, AlphaScreen, 2 h. Potency, µM (titrated, usually from 102 µM), usual class: inhibitors. 8.8% of 350,000 active; further: nearly all actives have a fitted effect of over 75% in size
Target sequence (Q96KQ7 913-1193 limits assumed): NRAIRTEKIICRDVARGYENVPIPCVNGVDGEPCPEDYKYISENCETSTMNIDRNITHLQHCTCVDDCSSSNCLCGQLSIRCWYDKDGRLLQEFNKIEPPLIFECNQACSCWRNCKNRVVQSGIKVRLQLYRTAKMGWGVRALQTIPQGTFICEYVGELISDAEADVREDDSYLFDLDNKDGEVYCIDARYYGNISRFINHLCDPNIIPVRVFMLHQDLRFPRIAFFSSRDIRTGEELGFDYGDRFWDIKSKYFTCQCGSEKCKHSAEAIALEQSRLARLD
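Enzyme 20 nM + cpd, 15 min RT; add b-H3K9 pep 500 nM / SAM 20 uM; 2 h RT; anti-H3K9me1 Ab 0.5 ug/mL + SA donor / anti-rabbit acceptor beads 20 ug/mL each, 10 min; AlphaScreen read.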
Numbers stand for hits; n = inactive; u = inconclusive; x = not tested or not shown; [ ] = remark or other dose. This is a sample that favours compounds with a hit; in the whole collection about 13% have one here. Unless noted, the call rests on the fitted dose curve; in most records, active means well fitted curve in the direction sought with a large enough effect; inconclusive means small, poorly fitted or top-dose-only effect, or another doubt; inactive means no such curve, though single readings can be large; an effect the other way counts as inactive or inconclusive.

SMILES	LMNA splice mod	Sfp PPTase inh	ALDH1A1 inh	KDM4E inh	miR-21 act	G9a block
COc1ccc(C)cc1N(C)C(=O)c1sc2nc3n(c(=O)c2c1C)CCCCC3	n	x	x	x	n	10µM
C=C[C@H]1CCC=C2C(=O)CCC[C@@H]21	x	n	n	n	x	x
O=[N+]([O-])c1cccc(-c2ncc3ccccn23)c1	n[9.22 µM]	n	n	n	n	n
CN(CC(=O)N1CCN(c2ccccc2)CC1)C1CCCc2ccccc21 (stereo not given)	x	n	x	x	n	n
CCc1ccc(/C=C/C(=O)c2cc(Br)ccc(=O)c2O)cc1	u	14.1µM	u	u	n	u
CCOc1cccc(CN2CCCC(CNC(=O)c3cccc(OC)c3OC)C2)c1 (stereo not given)	x	n	x	x	n	x
COc1ccccc1-c1cc(C(=O)NCCN2CCOCC2)no1	n	n	n	u	n	n
COCCCN(C(=S)NC(=O)c1ccc(Br)cc1)c1c(N)n(Cc2ccccc2)c(=O)[nH]c1=O	n	n	n	n	n	50.1µM
COC(=O)c1ccc(/C=C2\N=C(SC)SC2=O)cc1	n	u	u	n	n	n
CSCC[C@H](NC(=O)[C@H](CC(C)C)NC(=O)[C@@H]1CCCN1C(=O)[C@H](Cc1ccccc1)NC(=O)[C@H](Cc1ccccc1)NC(=O)[C@H](CCC(N)=O)NC(=O)[C@H](CCC(N)=O)NC(=O)[C@@H]1CCCN1C(=O)[C@H](CCCCN)NC(=O)[C@@H]1CCCN1C(=O)[C@@H](N)CCCN=C(N)N)C(N)=O	x	n	x	x	x	x
CCN(CC)CCN(C(=O)c1ccc2ccccc2c1)c1nc2cc3c(cc2s1)OCO3	x	45µM	x	x	n	40µM
Cc1cc(C)c(Nc2cc(S(=O)(=O)O)c(N)c3c2C(=O)c2ccccc2C3=O)c(C)c1	n	50µM	25µM	n	u	2.8µM
COc1cc(/C=C2\SC(=S)N(NC(=O)c3cccc(O)c3)C2=O)ccc1O	x	n	x	x	n	35µM
CCn1c(O)c(C=Nc2ccccc2)sc1=S	x	56µM	u	n	n	u
Cc1ccc(N(CCC#N)C(=O)COC(=O)C2CCN(S(=O)(=O)c3ccc4c(c3)OCCO4)CC2)cc1	x	x	x	x	x	32µM
CCOc1ccc(C(=O)NC(=S)Nc2cccc(S(=O)(=O)NC3=NCCC3)c2)cc1	u	n	u	n	n	u
CC(CCc1ccc(O)cc1)NCCc1ccc(O)c(O)c1 (stereo not given)	u	u	n	u	x	n
CN(Cc1ccccc1)C(=O)c1c[nH]c2ccc(S(=O)(=O)Nc3ccccc3F)cc2c1=O	x	x	x	x	n	n
Cc1ccc(CNC(=O)CS(=O)Cc2nc(-c3ccccc3C)oc2C)cc1 (stereo not given)	n	n	n	n	n	50.1µM
CCOC(=O)c1cnc(-c2ccccc2O)nc1Cl	x	n	u	u	n	45µM
CCc1nn(CC(=O)N2CCN(c3cccc(OC)c3)CC2)c(=O)c2cc3occc3n12	x	x	x	x	n	n
Cc1cc(SC(C)C(=O)NCC(=O)Nc2ccc(F)c(F)c2F)nc2ccccc12 (stereo not given)	n	n	n	n	n	n
COc1ccc(N2CCN(C3CCCN(C(=O)c4cccc(C)n4)C3)CC2)cc1 (stereo not given)	x	n	x	x	n	50.1µM
Clc1ccccc1CSc1nc(NCCc2ccccc2)c2ccccc2n1	n	x	x	x	n	n
Cc1ncc(CC(=O)n2cc(C(=O)c3cc(F)ccc3O)cn2)s1	n	n	7.9µM	n	n	n[12.7 µM]
SMILES	LMNA splice mod	Sfp PPTase inh	ALDH1A1 inh	KDM4E inh	miR-21 act	G9a block
NC(=O)c1c(NC(=O)C2c3ccccc3Oc3ccccc32)sc2c1CCCCC2	n	35.5µM	u	n	n	n
Cc1ccc(C(CC(=O)c2ccc(Cl)cc2)C(=O)O)cc1 (stereo not given)	n	n	n	n	n	n
Cc1cc2ccccc2n1CCNC(=O)c1cccs1	n	n	n	n	n	35µM
O=C(Nc1ccc(-c2n[nH]c(=S)o2)cc1)c1ccccc1	x	n	x	x	n	31.6µM
CCCCN1CC(=O)N2[C@H](c3ccc(OC)cc3)[C@@H]3C(=O)N(CC)C(=O)[C@@H]3[C@]2(Cc2ccccc2)C1=O	x	n	x	x	n	n
N#Cc1ccc(CC(C(=O)O)N2Cc3ccccc3C2=O)cc1 (stereo not given)	x	n	x	x	n	n
Cc1ccc2nc(NC(=O)COC(=O)c3ccc(Br)o3)sc2c1	u	25µM	u	u	n	u
CCN(CC)c1ccc(C=NCCc2ccc(S(N)(=O)=O)cc2)cc1	x	n	0.13µM	n	n	n
Cc1ccc(N2C(=O)c3ccccc3C2=O)cc1	x	n	x	n	n	x
CCSc1ncc(Cl)c(C(=O)Nc2ccc(S(=O)(=O)N3CCCCC3)cc2)n1	x	x	x	x	u	n
CCOc1ccc(C2C(C(=O)c3ccco3)=C(O)C(=O)N2CCN2CCOCC2)cc1OCC (stereo not given)	x	n	x	x	n	40µM
CCOC(=O)c1c(NC(=O)c2noc3c2CC(C(C)(C)C)CC3)sc2c1CCCC2 (stereo not given)	x	x	x	x	n	2µM
Cc1ccc2nc(N3CCN(c4ccc(F)cc4)CC3)c3nnnn3c2c1	x	x	x	x	n	n
COc1ccc(C(c2nnnn2C2CCCC2)N2CCN(C3CCCC3)CC2)cc1OC (stereo not given)	n	n	n	n	n	u
O=C(Nc1ccccc1OCc1cc(=O)n2ccccc2n1)Nc1ccccc1C(F)(F)F	n	x	x	x	n	n
O=C(CSCn1nnc2c(=O)[nH]c(Cc3ccc(F)cc3)nc21)Nc1cccc(C(F)(F)F)c1	x	x	x	x	n	n
COC(=O)c1cccc(-c2ccc(/C=N/N3C(=O)C4C5C=CC(C6CC56)C4C3=O)o2)c1 (stereo not given)	u	n	14µM	u	n	x
Fc1ccccc1-n1ncc2c1ncn1nc(Cc3ccccc3)nc21	x	x	x	x	n	n
CCOC(=O)/C(=C/c1ccco1)NC(=O)c1ccc(Br)o1	n	n	u	n	n	x
COc1cc2[nH]c(Cl)c([N+](=O)[O-])c2cc1OC	x	89µM	x	13µM	n	u
COc1ccc(C(=O)C2CCN(C(=O)c3ccc(F)cc3)CC2)cc1	x	n	x	x	n	x
COc1ccc(N2CCN(Cc3cc(=O)c(OCC(=O)NC4CCCC4)co3)CC2)cc1	x	x	x	x	x	56µM
COc1ccc(-c2nc3c(c4c2C[C@H](c2ccccc2)OC4)CN(C(=O)Cc2cccs2)CC3)c(C)c1	n[9.22 µM]	n	4µM	n[11.4 µM]	x	x
N#Cc1cccc(C(c2nnnn2Cc2ccccc2)N2CCCC2)c1 (stereo not given)	n	n	n	n	n	n
Nc1nc(-c2c[nH]c3ccccc23)cs1	n	22µM	7.9µM	u	n	u
CCC(C)(C)C1CCC(=NNC(=S)Nc2cccnc2)CC1 (stereo not given)	u	u	u	n	n	7.9µM
